# According to PubChem BioAssay:
# Active and inactive are the calls of the source.
# How the values were obtained:
# Albumin (Bos taurus) = Albumin (Bos taurus) (UniProt P02769); experiment: compounds binding labelled BSA control protein – biochemical, small-molecule microarray, Alexa647 label, 635/667 nm fluorescence, artefact control for SMM control protein annotation, profiling panel (AID 1118); conditions: BSA-A647 binding, fluorescence 635 nm, higher = more signal;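 also: score merges 667 nm emission intensity and signal-to-noise per printed compound spot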
# Sequence of Albumin (Bos taurus) (P02769 whole entry, looked up): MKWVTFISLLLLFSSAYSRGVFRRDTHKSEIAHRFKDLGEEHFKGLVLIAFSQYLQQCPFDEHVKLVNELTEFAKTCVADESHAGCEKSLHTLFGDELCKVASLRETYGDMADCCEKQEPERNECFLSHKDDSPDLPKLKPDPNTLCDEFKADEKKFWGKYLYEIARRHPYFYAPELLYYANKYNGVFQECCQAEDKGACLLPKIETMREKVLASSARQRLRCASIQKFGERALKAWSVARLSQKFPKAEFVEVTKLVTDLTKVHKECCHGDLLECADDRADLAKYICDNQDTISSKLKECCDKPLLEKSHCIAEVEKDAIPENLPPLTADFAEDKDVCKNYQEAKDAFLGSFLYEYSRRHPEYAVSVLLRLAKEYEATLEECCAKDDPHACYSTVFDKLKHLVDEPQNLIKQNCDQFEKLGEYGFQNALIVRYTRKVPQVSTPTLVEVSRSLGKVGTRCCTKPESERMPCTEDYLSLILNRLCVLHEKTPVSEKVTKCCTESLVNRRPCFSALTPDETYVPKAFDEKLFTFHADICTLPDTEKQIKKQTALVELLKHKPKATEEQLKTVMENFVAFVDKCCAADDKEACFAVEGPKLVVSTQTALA
# [1] = probe aXIP binding to arrayed compounds – biochemical, NeuroSMM set, 635/667 nm fluorescence, primary screen (AID 1119); conditions: small-molecule microarray, higher = more signal, called active from +8 up or from −8 down;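 also: probe is the protein aXip251-270 applied at 1 µg/mL to compound-printed slides; binding of probe to printed compounds measured as 667 nm fluorescence plus signal to noise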
# [2] = probe aNOTCH3 binding on compound microarray – biochemical, small-molecule microarray, 635/667 nm fluorescence, primary screen (AID 1120); conditions: higher = more signal;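 also: probe is a biotin-tagged antibody raised against NOTCH3 rather than NOTCH3 protein; score merges spot fluorescence near 667 nm with spot signal to noise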
# [3] = probe aNOTCH2 binding on compound microarray – biochemical, small-molecule microarray, 635/667 nm fluorescence, primary screen (AID 1121); conditions: higher = more signal;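 also: score merges feature fluorescence read at 667 nm with its signal to noise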
# [4] = biological target: Carbonic anhydrase 2 (Homo sapiens) (UniProt P00918); experiment: compounds binding carbonic anhydrase 2 – biochemical, small-molecule microarray, Alexa647-labelled CAII, profiling panel (AID 1122); conditions: CAII-A647 binding fluorescence, higher = more signal
# [5] = COS7 lysate on small-molecule microarray, probe aHis, 635 nm (AID 1123); conditions: COS7 cell lysate, fluorescence, higher = more signal;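 also: z-score combines 667nm fluorescence intensity with signal-to-noise per printed compound spot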
# [6] = probe aLAP1 signal on lysate-treated microarray – cell lysate, small-molecule microarray, COS7 lysate, primary screen (AID 1124); conditions: probe aLAP1, fluorescence, higher = more signal;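 also: lysate comes from COS7 cells expressing LAP1 and is applied at 0.3 µg/mL; score merges spot fluorescence near 667 nm with signal-to-noise over triplicate slides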
# Sam68 (KHDRBS1) = experiment: compounds binding KHDRBS1 protein – biochemical, small-molecule microarray, 635 nm fluorescence, primary screen (AID 1125); conditions: higher = more signal;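 also: score merges 667 nm channel intensity with signal to noise over triplicate slides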
# [7] = tested on: Chordin-like protein 2 (CHRDL2); experiment: compounds binding chordin-like 2 – biochemical, small-molecule microarray, 635 nm fluorescence, primary screen (AID 1126); conditions: fluorescence 635 nm, higher = more signal;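 also: printed compound slides probed with Chrdl2 protein at 4 µg/mL for 1 h at 4 C; score merges 667 nm emission intensity with signal to noise over three replicate slides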
# [8] = biological target: Concanavalin-A (Canavalia ensiformis) (UniProt P02866); experiment: compounds binding concanavalin A lectin – biochemical, small-molecule microarray, Alexa647 label, 635 nm, artefact control for SMM control protein annotation, primary screen (AID 1127); conditions: ConA-A647 binding fluorescence, higher = more signal;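 also: z combines 667 nm emission intensity with signal-to-noise across three replicate slides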
# Sequence of Concanavalin-A (Canavalia ensiformis) (P02866 whole entry, looked up): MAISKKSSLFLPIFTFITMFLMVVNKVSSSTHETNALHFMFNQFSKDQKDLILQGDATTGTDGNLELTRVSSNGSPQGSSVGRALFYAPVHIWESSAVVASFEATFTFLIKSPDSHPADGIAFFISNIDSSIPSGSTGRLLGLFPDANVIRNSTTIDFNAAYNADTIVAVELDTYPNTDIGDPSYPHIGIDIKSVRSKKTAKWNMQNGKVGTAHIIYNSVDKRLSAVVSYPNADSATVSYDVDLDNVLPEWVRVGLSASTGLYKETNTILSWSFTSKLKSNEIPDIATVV
# [9] = compounds binding Alexa647 anti-His antibody – biochemical, small-molecule microarray, 635 nm fluorescence, artefact control for SMM control protein annotation, primary screen (AID 1128); conditions: higher = more signal;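 also: score merges feature fluorescence with signal-to-noise for each printed compound spot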
# [10] = tested on: Human papillomavirus type 1a E7 protein (residues 1-88); experiment: HPV1a E7 small-molecule binders, primary screen, biochemical, small-molecule microarray, residues 1-88, 635 nm (AID 1129); conditions: small-molecule microarray binding, fluorescence 635 nm; higher = more signal
# [11] = biological target: Focal adhesion kinase 1 (Homo sapiens) (UniProt Q05397); experiment: PTK2 protein binding on printed compound slides – biochemical, small-molecule microarray, 635/667 nm fluorescence, BSA, DTT, primary screen (AID 1130); conditions: 635 nm fluorescence, higher = more signal;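 also: composite of spot emission at 667 nm and signal to noise over triplicate slides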
# Sequence of Focal adhesion kinase 1 (Homo sapiens) (Q05397 whole entry, looked up): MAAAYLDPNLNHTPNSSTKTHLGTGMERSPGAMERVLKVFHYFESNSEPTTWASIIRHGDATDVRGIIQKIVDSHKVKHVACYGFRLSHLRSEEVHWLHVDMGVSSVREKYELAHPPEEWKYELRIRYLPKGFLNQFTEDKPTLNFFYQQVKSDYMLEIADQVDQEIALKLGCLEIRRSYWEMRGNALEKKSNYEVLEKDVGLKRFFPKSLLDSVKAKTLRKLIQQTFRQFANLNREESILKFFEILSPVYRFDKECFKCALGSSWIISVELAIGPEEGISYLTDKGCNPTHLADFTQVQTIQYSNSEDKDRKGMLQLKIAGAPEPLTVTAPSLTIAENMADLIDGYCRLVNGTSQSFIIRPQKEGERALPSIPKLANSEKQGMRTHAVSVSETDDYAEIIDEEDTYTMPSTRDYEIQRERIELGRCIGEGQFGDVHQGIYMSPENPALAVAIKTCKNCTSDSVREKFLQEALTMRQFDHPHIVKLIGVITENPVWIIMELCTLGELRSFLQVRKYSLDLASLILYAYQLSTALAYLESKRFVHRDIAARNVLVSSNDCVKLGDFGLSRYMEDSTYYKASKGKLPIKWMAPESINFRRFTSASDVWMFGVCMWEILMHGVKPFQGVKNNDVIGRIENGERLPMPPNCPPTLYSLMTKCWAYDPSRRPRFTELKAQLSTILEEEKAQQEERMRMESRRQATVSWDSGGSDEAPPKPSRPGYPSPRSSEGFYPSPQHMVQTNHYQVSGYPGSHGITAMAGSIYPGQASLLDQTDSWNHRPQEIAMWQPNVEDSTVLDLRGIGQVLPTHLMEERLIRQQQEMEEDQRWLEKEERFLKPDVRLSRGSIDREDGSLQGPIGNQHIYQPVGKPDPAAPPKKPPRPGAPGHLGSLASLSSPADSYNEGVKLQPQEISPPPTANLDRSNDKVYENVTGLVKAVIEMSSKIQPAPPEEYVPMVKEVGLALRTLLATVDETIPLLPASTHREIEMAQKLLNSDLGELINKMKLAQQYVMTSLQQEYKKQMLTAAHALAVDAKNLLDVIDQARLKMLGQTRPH
# [12] = tested on: Fibrinogen (Alexa647-labelled); experiment: Alexa647-fibrinogen binding to printed small molecules – biochemical, small-molecule microarray, 635/667 nm fluorescence, artefact control for SMM control-protein annotation, profiling panel (AID 1131); conditions: fibrinogen-A647 binding fluorescence, higher = more signal;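 also: z-score merges 667 nm fluorescence with per-spot signal-to-noise over triplicate slides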
# [13] = biological target: Follistatin (Homo sapiens) (UniProt P19883); experiment: FST protein binding to printed compounds – biochemical, small-molecule microarray, 635/667 nm fluorescence, primary screen (AID 1132); conditions: 635 nm fluorescence, higher = more signal
# Sequence of Follistatin (Homo sapiens) (P19883 whole entry, looked up): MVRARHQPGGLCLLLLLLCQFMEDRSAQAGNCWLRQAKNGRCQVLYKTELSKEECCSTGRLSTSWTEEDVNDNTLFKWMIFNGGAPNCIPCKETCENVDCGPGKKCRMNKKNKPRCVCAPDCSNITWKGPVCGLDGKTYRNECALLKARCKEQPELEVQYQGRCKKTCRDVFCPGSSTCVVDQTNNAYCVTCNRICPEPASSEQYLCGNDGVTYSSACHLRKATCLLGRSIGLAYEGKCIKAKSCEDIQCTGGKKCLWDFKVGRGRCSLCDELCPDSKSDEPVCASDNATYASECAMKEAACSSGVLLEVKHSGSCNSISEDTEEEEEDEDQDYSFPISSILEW
# [14] = biological target: Fibroblast growth factor 2 (Homo sapiens) (UniProt P09038); experiment: basic fibroblast growth factor binding to printed compounds – biochemical, small-molecule microarray, 635/667 nm fluorescence, primary screen (AID 1133); conditions: FGF2, fluorescence 635/667, higher = more signal
# Sequence of Fibroblast growth factor 2 (Homo sapiens) (P09038 whole entry, looked up): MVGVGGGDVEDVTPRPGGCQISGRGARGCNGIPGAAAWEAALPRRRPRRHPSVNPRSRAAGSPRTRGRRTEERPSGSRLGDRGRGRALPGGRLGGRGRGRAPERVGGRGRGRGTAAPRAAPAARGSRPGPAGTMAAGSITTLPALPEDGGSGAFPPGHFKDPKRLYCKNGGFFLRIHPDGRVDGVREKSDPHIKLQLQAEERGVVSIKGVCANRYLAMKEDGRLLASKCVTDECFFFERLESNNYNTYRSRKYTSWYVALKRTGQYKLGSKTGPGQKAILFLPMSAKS
# [15] = JC-1 mitochondrial potential readout, lung cancer cells – cell-based, A549, JC-1 fluorescence, basal, 24 h, 100 nL, profiling panel (AID 1138); conditions: higher = more signal;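 also: A549 lung adenocarcinoma cells under basal conditions with no added stimulus; test concentration not given here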
# Lefty1 = Lefty1 protein binding to printed compounds – biochemical, small-molecule microarray, 635/667 nm fluorescence, primary screen (AID 1139); conditions: fluorescence 635/667, higher = more signal
# [16] = tested on: wheat germ agglutinin (Triticum aestivum), Alexa647-labelled; experiment: Alexa647-WGA lectin binding to printed small molecules – biochemical, small-molecule microarray, 635/667 nm fluorescence, artefact control for SMM control-protein annotation, profiling panel (AID 1140); conditions: WGA-A647 binding, 635 nm fluorescence, higher = more signal;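 also: score merges 667 nm feature emission with signal to noise over triplicate slides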
# [17] = biological target: Luciferin 4-monooxygenase (Photinus pyralis) (UniProt P08659); experiment: inhibition of purified Photinus pyralis luciferase – biochemical, luminescence, purified enzyme, 2006 set, primary screen (AID 1141); conditions: purified firefly luciferase, SteadyGlo luminescence, 30 min; higher = more signal, called active from +8 up or from −8 down;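 also: cell-free assay with purified firefly luciferase at 100 ng per well in PBS; test concentration not given here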
# Sequence of Luciferin 4-monooxygenase (Photinus pyralis) (P08659 whole entry, looked up): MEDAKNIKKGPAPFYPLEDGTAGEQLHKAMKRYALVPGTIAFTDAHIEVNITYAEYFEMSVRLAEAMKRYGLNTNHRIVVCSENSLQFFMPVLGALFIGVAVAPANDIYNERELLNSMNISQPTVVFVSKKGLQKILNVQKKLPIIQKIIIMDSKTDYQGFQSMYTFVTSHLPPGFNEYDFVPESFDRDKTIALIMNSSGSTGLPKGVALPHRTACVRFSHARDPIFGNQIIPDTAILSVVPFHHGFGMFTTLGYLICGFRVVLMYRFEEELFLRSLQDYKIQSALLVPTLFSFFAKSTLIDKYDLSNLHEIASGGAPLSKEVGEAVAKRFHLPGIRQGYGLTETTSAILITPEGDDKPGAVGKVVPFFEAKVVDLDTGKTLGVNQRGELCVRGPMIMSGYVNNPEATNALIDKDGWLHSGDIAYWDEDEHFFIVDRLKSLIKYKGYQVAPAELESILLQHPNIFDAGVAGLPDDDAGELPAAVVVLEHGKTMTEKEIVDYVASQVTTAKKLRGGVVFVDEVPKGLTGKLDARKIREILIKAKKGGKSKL
Compound,composite z-score (Albumin (Bos taurus)),composite Z-score [1],composite z-score [2],composite z-score [3],composite z-score [4],composite z-score [5],composite z-score [6],composite z-score (Sam68 (KHDRBS1)),composite z-score [7],composite z-score [8],composite z-score [9],composite z-score [10],composite z-score [11],composite z-score [12],composite z-score [13],composite z-score [14],z-score [15],composite z-score (Lefty1),composite z-score [16],z-score [17]
COc1ccc([Si](C)(C)[C@@H]2[C@@H](CCn3cc([C@H](O)c4ccccc4)nn3)O[C@]3(C(=O)N(Cc4ccc(N5CCC5=O)cc4)c4ccccc43)[C@H]2C)cc1,0.0006,0.811 (inactive),-0.505,-0.0849,-0.266,0.121,-0.426,-0.323,-0.0871,0.469,0.174,-0.304,-0.0467,-0.926,1.31,0.749,1.87,1.05,0.118,-0.325 (inactive)
CC(=O)c1ccc(C(O)C2C=CC3C(=O)N(c4ccccc4)C(=O)C3N2Nc2ccc(C#N)cc2)cc1 (stereo not given),0.962,0.824 (inactive),0.119,-0.0023,0.759,2.46,-0.1,1.1,-0.624,1.13,0.631,1.01,1.27,0.72,-0.111,0.196,0.0866,-0.253,0.714,-0.0334 (inactive)
CCCC[C@@H](O)C1=C(COc2ccccc2)C[C@H]2C(=O)N(C)C(=O)[C@H]2[C@H]1CO,-0.261,-0.191 (inactive),-0.201,-0.173,-0.482,-0.61,-0.357,-0.501,0.103,-0.425,0.0713,-0.231,0.713,-0.247,0.129,-0.16,0.708,0.0695,-0.488,-0.475 (inactive)
COC(=O)[C@@]1(Cc2ccccc2)[C@H]2c3cc(C(=O)N(C)C)n(CCN4CNCC4=O)c3C[C@H]2CN1C(=O)c1ccccc1,0.984,0.0052 (inactive),0.571,0.37,0.826,-0.325,1.26,-0.764,-1.16,-1.42,3.19,0.644,-0.619,-1.2,-0.64,-0.8,0.697,-2.13,1.45,0.394 (inactive)
CC1CC/C=C\[C@H]2OC34C=CCN(c5ccc(Cl)cc5)C(=O)[C@H]3N(CCCCCO)C(=O)[C@]4(C)C2C(=O)O1 (stereo not given in full),-1.08,-0.0503 (inactive),-0.288,-0.117,-0.482,-0.779,-0.3,-0.682,-1.67,-1.03,-0.463,-0.978,-0.857,-1.65,-1.58,-1.04,0.681,-0.778,-0.141,-0.535 (inactive)
CCOC(=O)C[C@H]1[C@H](OC(=O)c2cc3ccccc3oc2=O)[C@@H](NC(=O)Cc2ccc(OC)cc2)c2cc(OCCCO)ccc2N1C(=O)c1ccc2ccccc2n1,-0.116,-0.431 (inactive),-0.152,-0.0666,0.353,0.303,0.096,0.206,0.583,0.0304,1.37,0.649,0.199,0.122,0.93,0.956,-0.013,0.838,0.0863,0.0113 (inactive)
C=CCN1C(=O)[C@@]2(CCS(=O)(=O)c3ccccc3)N=C(c3ccc(OCCCO)cc3)O[C@H]2c2ccccc21,-0.567,-0.101 (inactive),-0.0302,-0.0664,0.277,2.53,0.207,0.988,0.83,1.12,1.34,1.25,0.763,0.884,1.45,1.78,0.821,0.952,0.37,-1.48 (inactive)
COCCCNC(=O)[C@@]1(Sc2ccc(C)cc2)CC(=O)N(C2CCCCC2)[C@@H]1c1ccc(CO)cc1,-0.111,-0.513 (inactive),-0.337,-0.12,0.71,1.62,1.21,-0.281,-0.975,-0.305,0.624,-0.454,0.647,-1.08,-0.441,-0.511,-0.227,-1.63,-0.361,0.545 (inactive)
C=C(/C(=C/C[C@@H](OC(C)=O)c1cccc(OCCO)c1)c1cc(C(=O)OC)ccc1OC)C(C)C,0.805,0.142 (inactive),-0.0014,-0.177,0.447,0.206,0.0418,0.531,0.0865,0.574,-0.422,0.238,0.543,-0.75,1.12,1.39,0.834,1.16,0.743,0.0406 (inactive)
NC(=O)N1C(=O)C2C(C1=O)C1C=C(CCCO)C2C(c2cccs2)N1Cc1cccc(OC(F)(F)F)c1 (stereo not given),0.729,-0.182 (inactive),-0.023,-0.0534,0.583,0.789,-0.0259,1.07,-0.0665,0.434,2.83,0.416,0.192,0.692,0.82,-0.0701,0.928,0.672,0.438,-0.929 (inactive)
C=C(C)C1CCC(C(O)C2C=CC3C(=O)N(C)C(=O)C3N2N2CCCCC2)CC1 (stereo not given),0.735,0.172 (inactive),0.223,0.0598,0.514,2.03,0.386,1.29,1.24,1.12,1.17,1.24,0.525,0.884,1.21,0.286,0.32,0.962,1,0.344 (inactive)
